From PubChem BioAssay (NCATS) come the findings set out here.

A short description of experiment [1]: Viability qHTS for spleen associated tyrosine kinase inhibitor (SYKi) naive MV4-11 cells (AID 1963823). Further: nearly all actives have a fitted effect of over 40% in size. In short, it runs like this: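 SYKi-naive MV4-11 AML cells, 500 per well, were exposed to library compounds for 72 hr at 37 C, 5% CO2. Viability was then read by CellTiter-Glo luminescence after 10 min at room temperature.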
A short description of experiment [2]: Viability qHTS for spleen associated tyrosine kinase inhibitor (SYKi) drug resistant MV4-11 cells (AID 1963824). Further: nearly all actives have a fitted effect of over 35% in size. The gist of the method:
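CellTiter-Glo luminescence, read 10 min after reagent addition, reports viability after a 72 hr compound exposure. Cells are an MV4-11 line made resistant to SYK inhibition, seeded at 500 per well onto compound-containing plates.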
(In general: qHTS replaces the single test concentration by a dilution series.)

Structures are written as SMILES. Results filed as inconclusive are left out. Values without a mark were called inactive. Active and inactive are the calls of the source. The call rests on the fitted dose curve; in most records, active means well fitted cell-killing curve with a large enough effect; inconclusive means small, poorly fitted or top-dose-only effect, or effect the other way; inactive means no such curve, though single readings can be large or run the other way.
Potency means the concentration at half of the fitted maximal effect.

In the case of `O=c1c2cccnc2n(-c2cccc([N+](=O)[O-])c2)c(=O)n1Cc1ccncc1`, the Potency entry in experiment [1] and in experiment [2] was “inactive” in each case.

As for `CC1(C(=O)O)CCCC2(C)C3=CCC4CC3(CCC12)CC4CO` (stereo unspecified), the Potency result in experiment [1] and in experiment [2] was “inactive” each time.

In the case of `COC(=O)C1=C[C@@H](O)[C@@H](O)[C@H](O[C@@H]2O[C@H](COC(=O)/C=C/c3ccccc3)[C@@H](O)[C@H](O)[C@H]2O)C1`, the Potency entry in experiment [1] and in experiment [2] was “inactive” throughout.

As to `CN(CCCNC(=O)c1ccc2nc3c(c(Cl)c2c1)CCCC3)Cc1ccccc1`, the Potency in experiment [1] was 5800 nM (active); in experiment [2] it was 8200 nM (active).

On to `Cc1cc(N2CCCCC2)nc2ccccc12`, for which the Potency result in experiment [1] and in experiment [2] was “inactive” each time.

On to `C/C=C1\[C@H](O[C@@H]2O[C@H](CO)[C@@H](O)[C@H](O)[C@H]2O)OC=C(C(=O)OCCc2ccc(O)cc2)[C@H]1CC(=O)OCCc1ccc(O)cc1`, for which the Potency result in experiment [1] and in experiment [2] was “inactive” throughout.

In the case of `CC(C)(O)/C=C/C(=O)[C@](C)(O)[C@H]1[C@H](O)C[C@@]2(C)[C@@H]3CC=C4[C@@H](C=C(O[C@@H]5O[C@H](CO)[C@@H](O)[C@H](O)[C@H]5O)C(=O)C4(C)C)[C@]3(C)C(=O)C[C@]12C`, the Potency entry in experiment [1] and in experiment [2] was “inactive” each time.

As to `CN(C)CCOc1cc(NS(=O)(=O)c2c(Cl)cc(C(F)(F)F)cc2Cl)ccc1Cl`, the Potency result in experiment [1] and in experiment [2] was “inactive” in each case.

Turning to `Nc1nc(Nc2ccc3c(c2)CCC(N2CCCC2)CC3)nn1-c1cc2c(nn1)-c1ccccc1CCC2` (stereo unspecified), the Potency is 231 nM (active) in experiment [1] and 366 nM (active) in experiment [2].

As to `C[C@@H]1O[C@@H](O[C@H]2[C@H](O[C@H]3[C@H](O[C@H]4CC[C@@]5(C)C(CC[C@]6(C)C5CC=C5[C@@H]7CC(C)(C)CC[C@]7(C(=O)O[C@@H]7O[C@H](CO)[C@@H](O[C@@H]8O[C@@H](C)[C@H](O)[C@@H](O)[C@H]8O)[C@H](O)[C@H]7O)CC[C@]56C)C4(C)C)OC[C@H](O)[C@@H]3O)O[C@H](CO)[C@@H](O)[C@@H]2O)[C@H](O)[C@H](O)[C@H]1O` (stereo partly specified), the viability (% of control) in experiment [1] was 3.73% [at 9.25 µM]. For the same molecule, in experiment [2], the viability, % of control is 2.33% [at 9.25 µM].

Regarding `Cc1nc(C#Cc2ccnc(Cl)c2)c(C)n1-c1ccc(OC(F)(F)F)cc1`, the Potency was 20600 nM (active) in experiment [1] and 23100 nM (active) in experiment [2].

`N#Cc1ccc(C(=O)N2CCC3(CC2)N=C(N)c2c(F)ccc(F)c2N3)cn1`: the Potency result in experiment [1] and in experiment [2] was “inactive” throughout.

Regarding `COc1cc(/C=C/C(=O)O[C@H]2[C@H](OC(=O)/C=C/c3cc(OC)c(O)c(OC)c3)O[C@H](CO[C@@H]3O[C@H](CO)[C@@H](O)[C@H](O)[C@H]3O)[C@@H](O)[C@@H]2O)ccc1O`, the Potency result in experiment [1] and in experiment [2] was “inactive” each time.

For the molecule `Nc1nonc1-c1nc2cnccc2n1C1CCCCC1`, the Potency in experiment [1] was 517 nM (active); in experiment [2], 731 nM (active).

Consider `CC(=O)N(O)CCCCCN1C(=O)CCC1=O`, for which the Potency entry in experiment [1] and in experiment [2] was “inactive” each time.

`Cc1cccc(/C=N/Nc2cc(N3CCOCC3)n3nc(-c4ccncc4)cc3n2)c1`: the values for the Potency in experiment [1] and in experiment [2] were 1030 nM (active) and 291 nM (active), respectively.

Consider `C=C1[C@H]2CC[C@]3(O)[C@@](CC[C@@H]4[C@](C)(C(=O)O)CCC[C@]43C)(C2)[C@H]1OC(=O)/C(C)=C\C`, for which the Potency result in experiment [1] and in experiment [2] was “inactive” throughout.

As to `CCCc1c(C(C)C)nc(C(C)C)c([C@@H](C)O)c1-c1ccc(F)cc1O`, the values for the Potency in experiment [1] and in experiment [2] were 9200 nM (active) and 8200 nM (active), respectively.

Regarding `Fc1ccc(-c2nc(C3CCNCC3)sc2-c2ccnc(NC3CC3)n2)cc1`, the Potency in experiment [1] was 10300 nM (active); in experiment [2], 11600 nM (active).

Take `OC1C=C2C3CN(Cc4cc5c(cc43)OCO5)C2CC1O` (stereo unspecified): the Potency in experiment [1] and in experiment [2] was 5170 nM (active) each time.

Turning to `Cc1cc2c(c(=O)o1)C=C1CC[C@H]([C@H](C)Cn3cnc(=N)c4[nH]cnc43)C[C@@H]1O2`, the Potency result in experiment [1] and in experiment [2] was “inactive” in each case.

Consider `Oc1cccc(-c2nc(N3CCOCC3)c3sccc3n2)c1`, for which the Potency in experiment [1] is 820 nM (active); in experiment [2] it was 2060 nM (active).

Turning to `CN(C)CCNC(=O)c1cccn2c(=O)c3cc4ccccc4cc3nc12`, the Potency in experiment [1] is 299 nM (active); in experiment [2], 422 nM (active).

As for `C[C@@H]1COCCN1c1cc(C2(S(C)(=O)=O)CC2)nc(-c2cccc3[nH]ccc23)n1`, the results for the Potency in experiment [1] and in experiment [2] were 580 nM (active) and 366 nM (active), respectively.

Take `O=c1[nH]cnc2c([C@@H]3N[C@H](CO)[C@@H](O)[C@H]3O)c[nH]c12`: the Potency result in experiment [1] and in experiment [2] was “inactive” each time.

Consider `CCOC(=O)c1cc(C#N)c(N2CCC(C(=O)NS(=O)(=O)Cc3ccccc3)CC2)nc1C`, for which the Potency entry in experiment [1] and in experiment [2] was “inactive” in each case.

For the molecule `CN1C(=O)c2ccccc2-n2c(nc3ccccc3c2=O)[C@@]12O[C@H]2c1ccccc1`, the Potency in experiment [1] was 3600 nM (active). Also, the Potency result in experiment [2] was “inactive”.

Take `CC1=CC[C@]2(C(=O)O[C@@H]3O[C@H](CO[C@@H]4O[C@H](CO)[C@@H](O[C@@H]5O[C@@H](C)[C@H](O)[C@@H](O)[C@H]5O)[C@H](O)[C@H]4O)[C@@H](O)[C@H](O)[C@H]3O)CC[C@]3(C)C(CCC4[C@@]5(C)C[C@@H](O)[C@H](O)[C@@](C)(CO)C5CC[C@]43C)C2C1C` (stereo partly specified): the viability (% of control) in experiment [1] was 78.2% [at 9.25 µM]. For the same molecule, the viability, % of control in experiment [2] was 86.5% [at 9.25 µM].
